Laboratory results taken from PubChem BioAssay (EPA / NIEHS).
Results filed as inconclusive are left out. Calls of active or inactive are those of the source. The calls were made as follows: active = hit-call score of the fitted dose curve at least 0.9, where 1 is the maximum; inconclusive = response in the unintended direction; inactive = score below 0.9.

Legend:
[1] = target: Nuclear receptor subfamily 1 group I member 2 (Homo sapiens) (UniProt O75469); assay: ATG_PXR_TRANS: Attagene TRANS-FACTORIAL HepG2 Assay for human Pregnane X Receptor (PXR) (AID 2283008)
Method in brief: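 HepG2 transfected (FuGene 6) with GAL4-UAS reporter units + PXR-Gal4 chimera; dosed 24 h. Total RNA → oligo(dT) RT → PCR → 6-FAM primer extension → HpaI cut → CE. Gain-of-signal vs DMSO.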

[2] = target: human Retinoic Acid Receptor gamma (RARg), RARG (gene 5916) (UniProt P13631); assay: ATG_RARg_TRANS: Attagene TRANS-FACTORIAL HepG2 Assay for human Retinoic Acid Receptor gamma (RARg) (AID 2283009)
Method in brief: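 Transactivation of exogenous RARg-Gal4 fusion measured as reporter transcript induction after 24 h in transfected HepG2 cells. RNA reverse-transcribed, amplified, fluorescently labeled and resolved by capillary electrophoresis; increase relative to DMSO.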

[3] = target: Retinoic acid receptor RXR-alpha (Homo sapiens) (UniProt P19793); assay: ATG_RXRa_TRANS: Attagene TRANS-FACTORIAL HepG2 Assay for human Retinoid X Receptor alpha (RXRa) (AID 2283012)
Method in brief: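 TRANS format reporting activity of exogenous RXRa-Gal4 chimera in transiently transfected HepG2, 24 h exposure. Reporter transcripts quantified by RT-PCR with capillary electrophoresis, with gain of signal scored relative to DMSO.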

[4] = target: Peroxisome proliferator-activated receptor gamma (Homo sapiens) (UniProt P37231); assay: ATG_PPARg_TRANS: Attagene TRANS-FACTORIAL HepG2 Assay for human Peroxisome Proliferator-activated Receptor-gamma (PPARg) (AID 2283007)
Method in brief: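 Twenty-four hours after chemical dosing of transiently transfected HepG2 cells, isolated RNA was converted to cDNA, reporter sequences amplified and 6-FAM-labelled, then HpaI-digested and analysed by capillary electrophoresis. Signal increase against DMSO was fitted.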

[5] = target: human RAR-related Orphan Receptor gamma (RORg), RORC (gene 6097) (UniProt P51449); assay: ATG_RORg_TRANS: Attagene TRANS-FACTORIAL HepG2 Assay for human RAR-related Orphan Receptor gamma (RORg) (AID 2283011)
Method in brief: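 First, HepG2 liver cells were transfected with GAL4-UAS-driven reporter constructs and the RORg-Gal4 fusion. Next, they were treated with chemical for 24 h. Finally, reporter mRNA was quantified by RT-PCR and capillary electrophoresis, with upward activity fitted against DMSO.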

[6] = target: human Retinoid X Receptor beta (RXRb), RXRB (gene 6257) (UniProt P28702); assay: ATG_RXRb_TRANS: Attagene TRANS-FACTORIAL HepG2 Assay for human Retinoid X Receptor beta (RXRb) (AID 2283013)
Method in brief: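 Readout is reporter transcript induction after 24 h dosing. It is measured by RT-PCR of total RNA followed by fluorescent capillary electrophoresis. HepG2 liver cells carry transfected multiple reporter units driven by an exogenous RXRb-Gal4 fusion; activity is relative to DMSO.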

[7] = target: human Thyroid Receptor alpha (THRa1), THRA (gene 7067) (UniProt P10827); assay: ATG_THRa1_TRANS: Attagene TRANS-FACTORIAL HepG2 Assay for human Thyroid Receptor alpha (THRa1) (AID 2283014)
Method in brief: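 Reporter transcript induction, read by capillary electrophoresis of 6-FAM-labelled RT-PCR products, reflects activity of a transfected THRa1-Gal4 fusion in HepG2 liver cells. Cells were dosed for 24 h; activity was fitted in the positive direction against DMSO.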

[8] = target: human RAR-related Orphan Receptor beta (RORb), RORB (gene 6096) (UniProt Q92753); assay: ATG_RORb_TRANS: Attagene TRANS-FACTORIAL HepG2 Assay for human RAR-related Orphan Receptor beta (RORb) (AID 2283010)
Method in brief: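 Read-out is reporter mRNA induction, quantified by RT-PCR with fluorescent capillary electrophoresis, 24 h post-dose in transiently transfected HepG2 expressing exogenous NR-Gal4 chimera. Activity fitted upward versus DMSO.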

Measured: AC50

human Retinoic Acid Receptor gamma (RARg), RARG (gene 5916), sequence (P13631 whole entry, looked up, the tested form may be a part): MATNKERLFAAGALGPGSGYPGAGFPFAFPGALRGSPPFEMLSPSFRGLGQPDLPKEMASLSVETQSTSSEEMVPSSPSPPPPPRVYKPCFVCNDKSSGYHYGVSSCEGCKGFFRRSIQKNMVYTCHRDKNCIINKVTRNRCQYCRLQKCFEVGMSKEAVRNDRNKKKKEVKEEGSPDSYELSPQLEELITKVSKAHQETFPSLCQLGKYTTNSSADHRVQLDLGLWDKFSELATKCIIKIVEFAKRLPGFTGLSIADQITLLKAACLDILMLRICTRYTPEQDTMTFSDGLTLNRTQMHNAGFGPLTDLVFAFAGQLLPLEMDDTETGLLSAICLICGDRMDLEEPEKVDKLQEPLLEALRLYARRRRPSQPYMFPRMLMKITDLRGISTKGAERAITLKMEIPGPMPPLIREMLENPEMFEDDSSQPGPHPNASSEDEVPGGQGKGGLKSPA
human RAR-related Orphan Receptor beta (RORb), RORB (gene 6096), sequence (Q92753 whole entry, looked up, the tested form may be a part): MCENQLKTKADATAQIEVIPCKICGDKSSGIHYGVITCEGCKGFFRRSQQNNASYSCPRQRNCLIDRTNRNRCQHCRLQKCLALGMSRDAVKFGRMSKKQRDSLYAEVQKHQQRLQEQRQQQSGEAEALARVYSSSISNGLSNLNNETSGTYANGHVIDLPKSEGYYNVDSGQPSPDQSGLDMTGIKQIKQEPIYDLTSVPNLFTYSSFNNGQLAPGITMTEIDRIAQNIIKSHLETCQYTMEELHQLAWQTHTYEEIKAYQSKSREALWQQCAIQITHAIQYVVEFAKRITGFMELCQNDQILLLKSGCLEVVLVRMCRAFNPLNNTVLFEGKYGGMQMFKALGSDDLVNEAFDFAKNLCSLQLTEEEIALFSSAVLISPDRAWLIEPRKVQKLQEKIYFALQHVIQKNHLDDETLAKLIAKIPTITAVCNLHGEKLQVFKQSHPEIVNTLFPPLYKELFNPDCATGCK
Peroxisome proliferator-activated receptor gamma (Homo sapiens), sequence (P37231 whole entry, looked up): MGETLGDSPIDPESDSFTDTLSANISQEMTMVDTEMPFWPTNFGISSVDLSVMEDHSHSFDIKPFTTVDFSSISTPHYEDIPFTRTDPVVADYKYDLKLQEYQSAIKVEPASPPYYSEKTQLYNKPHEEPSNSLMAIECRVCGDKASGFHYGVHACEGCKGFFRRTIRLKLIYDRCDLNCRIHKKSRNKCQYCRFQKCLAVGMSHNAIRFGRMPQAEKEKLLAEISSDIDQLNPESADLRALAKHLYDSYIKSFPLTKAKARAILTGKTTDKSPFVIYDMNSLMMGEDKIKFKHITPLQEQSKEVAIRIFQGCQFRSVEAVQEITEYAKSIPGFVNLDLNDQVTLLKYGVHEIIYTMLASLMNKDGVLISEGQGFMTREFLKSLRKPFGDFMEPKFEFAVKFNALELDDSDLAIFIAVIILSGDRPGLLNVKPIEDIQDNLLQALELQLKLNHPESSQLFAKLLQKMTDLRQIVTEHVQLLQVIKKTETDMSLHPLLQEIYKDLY
human RAR-related Orphan Receptor gamma (RORg), RORC (gene 6097), sequence (P51449 whole entry, looked up, the tested form may be a part): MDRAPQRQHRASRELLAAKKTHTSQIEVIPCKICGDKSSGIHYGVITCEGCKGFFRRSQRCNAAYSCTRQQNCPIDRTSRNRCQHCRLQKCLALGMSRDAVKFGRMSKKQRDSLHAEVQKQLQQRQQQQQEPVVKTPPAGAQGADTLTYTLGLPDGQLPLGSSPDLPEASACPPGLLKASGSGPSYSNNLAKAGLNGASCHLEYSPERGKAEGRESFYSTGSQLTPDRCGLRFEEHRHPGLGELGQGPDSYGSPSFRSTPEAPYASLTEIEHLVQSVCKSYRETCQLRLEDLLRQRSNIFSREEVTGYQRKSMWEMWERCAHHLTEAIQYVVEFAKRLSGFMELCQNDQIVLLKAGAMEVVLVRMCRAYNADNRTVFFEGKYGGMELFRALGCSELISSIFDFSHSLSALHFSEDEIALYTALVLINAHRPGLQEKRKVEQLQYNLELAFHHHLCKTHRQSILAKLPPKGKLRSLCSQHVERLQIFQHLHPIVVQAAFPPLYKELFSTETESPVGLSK
human Retinoid X Receptor beta (RXRb), RXRB (gene 6257), sequence (P28702 whole entry, looked up, the tested form may be a part): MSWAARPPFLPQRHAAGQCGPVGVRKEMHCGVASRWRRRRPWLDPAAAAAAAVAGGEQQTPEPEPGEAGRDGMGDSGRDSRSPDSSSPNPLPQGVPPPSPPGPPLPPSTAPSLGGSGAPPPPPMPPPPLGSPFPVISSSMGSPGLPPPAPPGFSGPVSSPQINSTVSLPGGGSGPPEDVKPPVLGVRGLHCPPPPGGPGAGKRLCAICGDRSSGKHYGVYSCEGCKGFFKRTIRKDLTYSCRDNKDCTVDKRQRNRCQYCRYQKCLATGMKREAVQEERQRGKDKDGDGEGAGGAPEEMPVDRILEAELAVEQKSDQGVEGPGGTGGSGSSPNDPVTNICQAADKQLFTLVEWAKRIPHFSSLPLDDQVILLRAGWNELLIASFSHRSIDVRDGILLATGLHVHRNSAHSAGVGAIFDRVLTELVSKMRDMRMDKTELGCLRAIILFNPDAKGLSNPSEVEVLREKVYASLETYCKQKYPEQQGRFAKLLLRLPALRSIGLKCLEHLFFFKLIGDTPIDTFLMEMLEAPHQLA
human Thyroid Receptor alpha (THRa1), THRA (gene 7067), sequence (P10827 whole entry, looked up, the tested form may be a part): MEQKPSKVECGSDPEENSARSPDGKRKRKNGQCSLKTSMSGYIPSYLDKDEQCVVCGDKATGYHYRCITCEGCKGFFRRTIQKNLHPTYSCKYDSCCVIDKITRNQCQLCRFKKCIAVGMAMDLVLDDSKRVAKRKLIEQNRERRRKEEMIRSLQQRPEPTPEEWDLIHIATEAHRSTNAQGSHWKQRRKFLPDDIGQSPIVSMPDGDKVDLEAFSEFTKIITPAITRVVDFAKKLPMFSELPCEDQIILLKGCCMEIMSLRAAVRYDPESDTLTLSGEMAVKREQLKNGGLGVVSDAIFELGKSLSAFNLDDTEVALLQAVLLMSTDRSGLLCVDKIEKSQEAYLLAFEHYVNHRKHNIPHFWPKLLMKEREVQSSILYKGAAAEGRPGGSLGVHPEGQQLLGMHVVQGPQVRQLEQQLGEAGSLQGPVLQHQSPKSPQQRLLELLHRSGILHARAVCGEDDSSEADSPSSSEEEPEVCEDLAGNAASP
Retinoic acid receptor RXR-alpha (Homo sapiens), sequence (P19793 whole entry, looked up, the tested form may be a part): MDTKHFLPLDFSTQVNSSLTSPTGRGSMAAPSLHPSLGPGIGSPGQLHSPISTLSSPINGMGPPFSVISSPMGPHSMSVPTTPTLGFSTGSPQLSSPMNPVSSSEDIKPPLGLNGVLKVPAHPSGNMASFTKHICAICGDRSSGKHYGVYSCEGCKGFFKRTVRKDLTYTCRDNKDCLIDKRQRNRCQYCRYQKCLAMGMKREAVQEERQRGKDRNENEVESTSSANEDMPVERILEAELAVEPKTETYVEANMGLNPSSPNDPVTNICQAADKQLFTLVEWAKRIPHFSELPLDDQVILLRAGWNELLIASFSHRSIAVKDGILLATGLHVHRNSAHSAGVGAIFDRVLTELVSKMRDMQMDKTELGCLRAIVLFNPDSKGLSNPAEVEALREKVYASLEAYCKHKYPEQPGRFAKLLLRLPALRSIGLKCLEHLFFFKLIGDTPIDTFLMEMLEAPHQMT
Nuclear receptor subfamily 1 group I member 2 (Homo sapiens), sequence (O75469 whole entry, looked up, the tested form may be a part): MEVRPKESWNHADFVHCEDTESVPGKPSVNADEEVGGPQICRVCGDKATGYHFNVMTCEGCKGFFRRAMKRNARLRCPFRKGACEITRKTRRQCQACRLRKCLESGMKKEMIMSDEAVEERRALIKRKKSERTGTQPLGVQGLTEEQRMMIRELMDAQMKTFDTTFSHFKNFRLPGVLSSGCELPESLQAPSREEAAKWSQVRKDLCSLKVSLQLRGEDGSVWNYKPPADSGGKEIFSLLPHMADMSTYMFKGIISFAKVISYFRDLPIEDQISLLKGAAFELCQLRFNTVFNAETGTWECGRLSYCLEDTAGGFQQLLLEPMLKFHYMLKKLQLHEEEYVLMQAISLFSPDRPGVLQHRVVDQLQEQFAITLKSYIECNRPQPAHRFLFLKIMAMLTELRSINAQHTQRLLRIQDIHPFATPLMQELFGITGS

CC(Br)C(=O)O (stereo not drawn)
inactive: [1] | [2] | [3]

C=CCc1ccc(OC)cc1
inactive: [4] | [5] | [3] | [6] | [7]

COP(=O)(OC)O/C(=C\Cl)c1cc(Cl)c(Cl)cc1Cl
active: [4] 10800 nM | [1] 862 nM | [6] 25700 nM
inactive: [3] | [7]

COP(=O)(OC)OC
inactive: [1] | [8] | [5] | [7]

O=CC=O
inactive: [4] | [8] | [5] | [3] | [7]

Cc1ccc(N)cc1Cl
inactive: [4] | [1] | [3] | [7]

CCOC(=O)CP(=O)(OCC)OCC
inactive: [4] | [1] | [3] | [7]

N#CCCO
inactive: [2] | [8] | [5] | [3] | [7]

NNC(=S)NN
inactive: [4] | [3] | [6] | [7]

CCCCP(CCCC)CCCC
active: [1] 7210 nM
inactive: [8] | [3] | [7]

CCCCOCCOC(C)=O
inactive: [4] | [1] | [3] | [6] | [7]

Cl/C=C\C[N+]12CN3CN(CN(C3)C1)C2
inactive: [4] | [8] | [3]

C[C@@H](Oc1ccc(Cl)cc1Cl)C(=O)O
inactive: [2] | [6] | [7]
active: [4] 49400 nM

CN(CCCC(=O)c1cccnc1)N=O
not listed: [2] | [4]
inactive: all other assays above

CNC
inactive: [8] | [6]

CCC[CH2][Sn]([Cl])([Cl])[Cl]
inactive: [1] | [8] | [7]

CCC(=O)c1ccccc1
inactive: [4] | [8] | [3] | [7]

O=C(NCO)NCO
inactive: [5] | [3]

CNC(=O)O/N=C/C(C)(C)S(C)=O (stereo not drawn)
active: [4] 41100 nM
inactive: [1] | [3] | [6] | [7]

Clc1nc(Cl)nc(Cl)n1
inactive: [4] | [3] | [7]

C=CC#N
inactive: [4] | [7]

C[C@H]1O[C@@H](O[C@H]2[C@@H](O)C[C@H](O[C@H]3[C@@H](O)C[C@H](O[C@H]4CC[C@@]5(C)[C@H](CC[C@@H]6[C@@H]5CC[C@]5(C)[C@@H](C7=CC(=O)OC7)CC[C@]65O)C4)O[C@@H]3C)O[C@@H]2C)C[C@H](O)[C@@H]1O
inactive: [4] | [8] | [3] | [7]

CC1(C)CCC(Cc2ccc(Cl)cc2)C1(O)Cn1cncn1 (stereo not drawn)
inactive: [4] | [3] | [7]
active: [1] 1840 nM

C=CC(=O)N(C)C
inactive: [4] | [1] | [3] | [7]

COc1ccc(C=O)cc1OC
inactive: [4] | [8] | [5] | [3] | [7]

CC(=O)C=C(C)C
inactive: [1] | [2] | [8] | [3] | [6]

CCC[CH2][Sn]([CH2]CCC)([CH2]CCC)[O]C(=O)c1ccccc1
active: [4] 11.6 nM | [1] 344 nM | [3] 5.75 nM | [6] 105 nM

N#Cc1ccccn1
inactive: [8]

CC(=[OH+])/C=C(/C)[O-].CC(=[OH+])/C=C(/C)[O-].CC(=[OH+])/C=C(/C)[O-].[Fe]
inactive: [4] | [7]

C[C@H]1CCCC(=O)CCC/C=C/c2cc(O)cc(O)c2C(=O)O1
active: [1] 407 nM | [6] 9820 nM
inactive: [4] | [7]

COc1ccc(C=O)cc1
inactive: [4] | [8] | [5] | [3]

Cl/C=C/Cl
inactive: [8] | [6] | [7]

Nc1cccc(Cl)c1
inactive: [8] | [6] | [7]

O=C1CCCN1
inactive: [4] | [5] | [3]

Cc1ccccc1C(=O)Nc1cccc(OC(C)C)c1
active: [4] 27900 nM | [1] 2620 nM
inactive: [3] | [6] | [7]
